From PubChem BioAssay (Tox21) come the findings set out here.

Test [1] in a line: qHTS assay to identify small molecule phospholipidosis (PLD) inducers (AID 1259344; active means well fitted curve in the direction sought with a large enough effect; an effect the other way counts as inactive or inconclusive). Conditions: HepG2 phospholipidosis, LipidTOX Red imaging, 24 h; series mostly up to 38.3 µM. Summed up: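 After 4 h attachment on collagen I, HepG2 cells were dosed with compound alongside LipidTOX Red, kept 24 h at 37 C, fixed, and imaged for lamellar phospholipid pits.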
(In general: In qHTS, concentration-response curves come from the screen itself.)

The nature of test [2]: qHTS assay to identify small molecule HDAC inhibitors (AID 1259364).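 Further: wild-type HCT-116 cells with endogenous class I/II HDAC activity; top concentration of the series differs between compounds; nearly all actives have a fitted effect of over 45% in size.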 The settings on record: HCT-116 HDAC-Glo I/II luminescence, 2 h; series mostly up to 92.4 µM. Summed up:
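After a 2 hr compound incubation (37C, 5% CO2), HCT-116 cells seeded at 1,500/well the day before received HDAC-Glo reagent; signal read as luminescence after 30 min at room temperature.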

Test [3] can be described thus: qHTS assay to identify small molecule HDAC inhibitors - cell viability counter screen (AID 1259365). Further: nearly all actives have a fitted effect of over 50% in size. The settings on record: HCT-116 viability, CellTiter-Glo ATP luminescence, 2 h; series mostly up to 92.4 µM. In short, it runs like this: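 HCT-116 wild-type, overnight attachment; 2hr drug exposure, 37C; CellTiter-Glo luminescent ATP readout after 30min RT.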
A short description of test [4]: qHTS assay to identify small molecule agonists of the sonic hedgehog signaling (Shh) pathway - cell viability counter screen (AID 1259366). Further: nearly all actives have a fitted effect of over 50% in size. Further: potency means the concentration at half of the fitted maximal effect. The settings on record: NIH/3T3 Gli1-Luc viability, CellTiter-Fluor, 24 h; series mostly up to 92.4 µM. In short, it runs like this: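 Compounds in DMSO were pin-transferred onto 3T3 Gli1-Luc cells that had settled 4hr; plates then stood 24hr at 37C and 5% CO2. One hour before the end, CellTiter-Fluor was added and fluorescence recorded.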

The nature of test [5]: qHTS assay to identify small molecule antagonists of the sonic hedgehog signaling (Shh) pathway - cell viability counter screen (AID 1259367). Further: nearly all actives have a fitted effect of over 55% in size. Further: potency means the concentration at half of the fitted maximal effect. The settings on record: NIH/3T3 Gli1-Luc viability, CellTiter-Fluor, 24 h; series mostly up to 92.4 µM. In short, it runs like this:
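Conditioned medium drove Shh signaling in 3T3 Gli1-Luc cells exposed to compounds at 37C and 5% CO2. Viability was determined from CellTiter-Fluor fluorescence, with reagent incubated 1 hr after 23 hr of treatment.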

Test [6] can be described thus: qHTS assay to identify small molecule agonists of the sonic hedgehog signaling (Shh) pathway (AID 1259368; calls by dose curve;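 further: NIH/3T3-derived 3T3Gli1-Luc cells carrying a stable Gli1-driven firefly luciferase reporter; nearly all actives have a fitted effect of over 15% in size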). Conditions: NIH/3T3 Gli1-Luc reporter, luciferase, 24 h; series mostly up to 92.4 µM. Summed up: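 Stable NIH/3T3 Gli1-Luc reporter clone; 24 hr cpd exposure after a 4 hr settling period; luminescence endpoint.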
A short description of test [7]: qHTS assay to identify small molecule antagonists of the sonic hedgehog signaling (Shh) pathway (AID 1259369; calls by dose curve; further: nearly all actives have a fitted effect of over 45% in size; further: potency means the concentration at half of the fitted maximal effect). The settings on record: NIH/3T3 Gli1-Luc reporter, Shh antagonist, luminescence 24 h; series mostly up to 92.4 µM. In short, it runs like this: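 Gli1 transcriptional reporter (firefly Luc) in NIH/3T3 background, conditioned-medium activated. 24hr exposure, luminescence endpoint.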

The nature of test [8]: qHTS assay to identify small molecule agonists of the estrogen receptor beta (ER-beta) signaling pathway - cell viability counter screen (AID 1259380). Further: nearly all actives have a fitted effect of over 30% in size. Conditions: ER-beta-bla HEK293T viability, CellTiter-Glo luminescence, 16 h; series mostly up to 92.4 µM. Summed up: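 In this qHTS counter screen, HEK293T cells carrying an ER-beta/UAS beta-lactamase reporter, grown in 2% charcoal-stripped FBS, received compound for 16 hr; ATP-based CellTiter-Glo luminescence was then read after 30 min at room temperature.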

A short description of test [9]: qHTS assay to identify small molecule antagonists of the estrogen receptor beta (ER-beta) signaling pathway - cell viability counter screen (AID 1259382). Further: nearly all actives have a fitted effect of over 55% in size. The settings on record: ER-beta-UAS-bla HEK293T viability, CellTiter-Glo luminescence, 16 h; series mostly up to 92.4 µM. Summed up:
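HEK293T ER-beta-UAS-bla, 2% charcoal-stripped FBS; compounds + 1nM E2 16 hr 37C; CellTiter-Glo luminescence, 30 min RT.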

A short description of test [10]: qHTS assay to identify small molecule agonists or antagonists of the thyroid stimulating hormone receptor (TSHR) signaling pathway - wild type cell line counter screen (AID 1259384; calls by dose curve). The settings on record: HEK293 wild type, cAMP HTRF counter-screen; series mostly up to 92.4 µM. In short, it runs like this: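 Wild-type HEK293 cells were plated 18 h at 37 C/5% CO2, pin-dosed with compound plus Ro20-1724 medium, held 30 min at room temperature, then given cAMP-d2 and anti-cAMP-cryptate; fluorescence was read after 1 h. Fifteen concentrations, triplicate.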

Test [11] concerns the target Thyrotropin receptor (Homo sapiens) (UniProt P16473). Put plainly: qHTS assay to identify small molecule antagonists of the thyroid stimulating hormone receptor (TSHR) signaling pathway (AID 1259385; calls by dose curve; further: nearly all actives have a fitted effect of over 20% in size). The settings on record: TSHR-HEK293 cAMP HTRF, TSH-stimulated antagonist mode; series mostly up to 92.4 µM. In short, it runs like this: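 TSHR-HEK293 cells were plated and held 18 h at 37C/5% CO2, then given compound plus Ro20-1724 and stimulated with TSH at 1.5 ng/mL final. After 30 min at room temperature, cAMP was detected with cAMP-d2/anti-cAMP-cryptate (1 h) by fluorescence.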

Test [12] addresses Progesterone receptor (Homo sapiens) (UniProt P06401). The experiment in a line: qHTS assay to identify small molecule agonists of the progesterone receptor (PR) signaling pathway (AID 1346784; calls by dose curve; further: nearly all actives have a fitted effect of over 30% in size). Conditions: PR-UAS-bla HEK293T, beta-lactamase FRET ratio, 16 h; series mostly up to 92.4 µM. Summed up:
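Fluorescence from LiveBLAzer B/G FRET substrate cleavage (2 hr, RT) reported PR activation in PR-UAS-bla HEK 293T cells treated 16 hr at 37C/5% CO2 with compounds; medium contained 2% charcoal-stripped FBS.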

Test [13] addresses Estrogen receptor beta (Homo sapiens) (UniProt Q92731). The experiment in a line: qHTS assay to identify small molecule agonists of the estrogen receptor beta (ER-beta) signaling pathway (AID 1259377; active means well fitted activation curve with a large enough effect in the signal ratio in the repeat runs, not every such curve was filed as active; the % refers to the signal ratio). The settings on record: ER-beta-UAS-bla HEK293T, beta-lactamase FRET ratio, 16 h; series mostly up to 92.4 µM. Summed up:
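qHTS in ER-beta-UAS-bla HEK293T cells: 6 hr settling, then 16 hr compound at 37C, then LiveBLAzer substrate 2 h at RT before fluorescence reading.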

The nature of test [14]: qHTS assay to identify small molecule agonists of the androgen receptor (AR) signaling pathway in the presence of an antagonist - cell viability counter screen (AID 1259379).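 Further: MDA-kb2 human breast cancer cells carrying an MMTV luciferase reporter; nearly all actives have a fitted effect of over 25% in size.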 Conditions: MDA-kb2 viability, CellTiter-Fluor, 16 h; series mostly up to 92.4 µM. In short, it runs like this: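 Counter screen for cell viability run in parallel with the AR agonist-mode luciferase assay. MDA-kb2 cells were co-treated with nilutamide (3.0uM final) and compounds, then incubated 16 hr at 37C, and CellTiter-Fluor fluorescence was measured.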

Test [15] in a line: qHTS assay to identify small molecule agonists of the estrogen receptor alpha (ER-alpha) signaling pathway in the presence of an antagonist - cell viability counter screen (AID 1259386). Further: nearly all actives have a fitted effect of over 30% in size. Further: potency means the concentration at half of the fitted maximal effect. The settings on record: VM7Luc4E2 viability, CellTiter-Fluor fluorescence, 22 h; series mostly up to 92.4 µM. Summed up: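 Steps: 5-day stripped-FBS culture; seed and incubate 24hr; add ICI-182,780 (10.0nM final); pin 15-point compound titration; incubate 22hr at 37C; add CellTiter-Fluor at 21hr; read fluorescence.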

The target of test [16] is Estrogen receptor (Homo sapiens) (UniProt P03372). The experiment in a line: qHTS assay to identify small molecule antagonists of the estrogen receptor alpha (ER-alpha) signaling pathway using the BG1 cell line in the presence of 0.1 nM 17-beta-estradiol (AID 1259244). Further: nearly all actives have a fitted effect of over 50% in size. Conditions: VM7Luc4E2 (BG1) ERE-luciferase, antagonist mode, 0.1 nM E2, 22 h; series mostly up to 92.4 µM. In short, it runs like this: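 Seeding of stripped-serum-adapted VM7Luc4E2 cells, 24 h attachment, compound transfer, then 0.1 nM final 17beta-estradiol; after 22 h incubation, ONE-Glo reagent and luminescence reading.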
Sequence of Estrogen receptor (Homo sapiens) (P03372 whole entry, looked up): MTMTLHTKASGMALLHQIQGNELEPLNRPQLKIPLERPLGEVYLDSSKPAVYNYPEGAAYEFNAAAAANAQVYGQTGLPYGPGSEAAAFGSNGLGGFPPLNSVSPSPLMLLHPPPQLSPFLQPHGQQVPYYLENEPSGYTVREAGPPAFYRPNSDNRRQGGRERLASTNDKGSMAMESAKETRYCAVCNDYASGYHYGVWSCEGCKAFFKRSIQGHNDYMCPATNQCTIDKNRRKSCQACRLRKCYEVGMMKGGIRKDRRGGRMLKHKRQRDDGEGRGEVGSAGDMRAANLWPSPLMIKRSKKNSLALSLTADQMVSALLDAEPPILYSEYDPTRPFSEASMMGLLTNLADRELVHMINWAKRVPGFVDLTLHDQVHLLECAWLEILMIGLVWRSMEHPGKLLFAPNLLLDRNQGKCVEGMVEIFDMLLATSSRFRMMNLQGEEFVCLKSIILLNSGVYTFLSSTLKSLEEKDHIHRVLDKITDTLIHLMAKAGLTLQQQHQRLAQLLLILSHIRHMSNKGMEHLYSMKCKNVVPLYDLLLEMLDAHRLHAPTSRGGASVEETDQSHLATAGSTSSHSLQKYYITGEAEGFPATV

The target of test [17] is Estrogen receptor beta (Homo sapiens) (UniProt Q92731). The experiment in a line: qHTS assay to identify small molecule antagonists of the estrogen receptor beta (ER-beta) signaling pathway (AID 1259378; active means well fitted inhibition curve with a large enough effect in the signal ratio in the repeat runs, not every such curve was filed as active; the % refers to the signal ratio). Conditions: ER-beta-UAS-bla HEK293T, beta-lactamase FRET ratio, 16 h; series mostly up to 92.4 µM. Summed up: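 ER-beta-UAS-bla HEK293T (GripTite) cells in 2% charcoal-stripped FBS medium were preincubated 6 hr at 37C, dosed with compound, then stimulated with 1 nM E2 (final) for 16 hr; beta-lactamase reporter read by B/G FRET fluorescence after 2 hr substrate loading.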
Sequence of Estrogen receptor beta (Homo sapiens) (Q92731 whole entry, looked up): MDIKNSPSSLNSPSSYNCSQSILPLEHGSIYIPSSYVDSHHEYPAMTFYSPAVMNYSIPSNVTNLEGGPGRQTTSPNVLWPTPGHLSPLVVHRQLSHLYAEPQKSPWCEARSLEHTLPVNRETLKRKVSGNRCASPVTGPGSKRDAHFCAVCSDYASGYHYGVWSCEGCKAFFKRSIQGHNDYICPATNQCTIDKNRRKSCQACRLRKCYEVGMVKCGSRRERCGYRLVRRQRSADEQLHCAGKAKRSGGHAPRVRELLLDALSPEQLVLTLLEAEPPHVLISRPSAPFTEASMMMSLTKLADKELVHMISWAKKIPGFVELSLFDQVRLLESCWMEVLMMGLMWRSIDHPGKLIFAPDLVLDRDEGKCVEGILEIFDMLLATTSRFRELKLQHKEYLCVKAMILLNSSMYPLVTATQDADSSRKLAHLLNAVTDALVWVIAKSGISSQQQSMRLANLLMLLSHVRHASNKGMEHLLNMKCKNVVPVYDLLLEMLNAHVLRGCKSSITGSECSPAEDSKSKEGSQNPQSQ

For test [18], the target named is Estrogen receptor (Homo sapiens) (UniProt P03372). The experiment in a line: qHTS assay to identify small molecule agonists of the estrogen receptor alpha (ER-alpha) signaling pathway in the presence of an antagonist (AID 1259383; calls by dose curve; further: top concentration of the series differs between compounds; nearly all actives have a fitted effect of over 15% in size). The settings on record: VM7Luc4E2 cells, ERE-luciferase, +ICI-182,780, 22 h; series mostly up to 92.4 µM. Summed up:
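ER-alpha agonism measured under antagonist challenge: 10.0nM ICI-182,780 (final) plus compound, 15 concentrations, 22hr, VM7Luc4E2 ERE-luciferase cells. Read by luminescence.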

Unmarked numbers belong to inactive results. Records with an inconclusive call do not appear. Active and inactive are the calls of the source. Unless noted, the call rests on the fitted dose curve; in most records, active means well fitted curve in the direction sought with a large enough effect in the repeat runs; inconclusive means weak or mixed curves; inactive means no such curve, though single readings can be large; an effect the other way counts as inactive or inconclusive.
On the % scale 0 is the no-effect control and ±100 the full control effect.

Sequence of Thyrotropin receptor (Homo sapiens) (P16473 whole entry, looked up): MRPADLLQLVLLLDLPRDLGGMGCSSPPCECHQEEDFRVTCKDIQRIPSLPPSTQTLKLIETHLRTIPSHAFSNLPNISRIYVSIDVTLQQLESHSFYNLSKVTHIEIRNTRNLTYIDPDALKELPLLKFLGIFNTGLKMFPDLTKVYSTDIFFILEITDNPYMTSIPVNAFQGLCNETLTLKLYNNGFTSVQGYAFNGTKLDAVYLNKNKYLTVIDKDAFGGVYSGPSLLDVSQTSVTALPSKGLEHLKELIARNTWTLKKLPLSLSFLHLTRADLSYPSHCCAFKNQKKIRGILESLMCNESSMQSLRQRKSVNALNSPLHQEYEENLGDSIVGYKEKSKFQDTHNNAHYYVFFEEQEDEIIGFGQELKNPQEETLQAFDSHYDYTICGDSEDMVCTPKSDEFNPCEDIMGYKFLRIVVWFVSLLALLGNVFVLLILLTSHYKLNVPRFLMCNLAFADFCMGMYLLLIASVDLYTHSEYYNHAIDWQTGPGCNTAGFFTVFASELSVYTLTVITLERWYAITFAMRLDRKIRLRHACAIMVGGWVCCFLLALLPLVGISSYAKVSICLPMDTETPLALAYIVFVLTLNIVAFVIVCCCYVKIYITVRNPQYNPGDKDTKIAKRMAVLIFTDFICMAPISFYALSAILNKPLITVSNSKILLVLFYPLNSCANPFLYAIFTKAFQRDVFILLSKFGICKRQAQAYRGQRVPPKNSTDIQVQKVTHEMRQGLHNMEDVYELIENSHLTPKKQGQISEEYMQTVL
Sequence of Progesterone receptor (Homo sapiens) (P06401 whole entry, looked up): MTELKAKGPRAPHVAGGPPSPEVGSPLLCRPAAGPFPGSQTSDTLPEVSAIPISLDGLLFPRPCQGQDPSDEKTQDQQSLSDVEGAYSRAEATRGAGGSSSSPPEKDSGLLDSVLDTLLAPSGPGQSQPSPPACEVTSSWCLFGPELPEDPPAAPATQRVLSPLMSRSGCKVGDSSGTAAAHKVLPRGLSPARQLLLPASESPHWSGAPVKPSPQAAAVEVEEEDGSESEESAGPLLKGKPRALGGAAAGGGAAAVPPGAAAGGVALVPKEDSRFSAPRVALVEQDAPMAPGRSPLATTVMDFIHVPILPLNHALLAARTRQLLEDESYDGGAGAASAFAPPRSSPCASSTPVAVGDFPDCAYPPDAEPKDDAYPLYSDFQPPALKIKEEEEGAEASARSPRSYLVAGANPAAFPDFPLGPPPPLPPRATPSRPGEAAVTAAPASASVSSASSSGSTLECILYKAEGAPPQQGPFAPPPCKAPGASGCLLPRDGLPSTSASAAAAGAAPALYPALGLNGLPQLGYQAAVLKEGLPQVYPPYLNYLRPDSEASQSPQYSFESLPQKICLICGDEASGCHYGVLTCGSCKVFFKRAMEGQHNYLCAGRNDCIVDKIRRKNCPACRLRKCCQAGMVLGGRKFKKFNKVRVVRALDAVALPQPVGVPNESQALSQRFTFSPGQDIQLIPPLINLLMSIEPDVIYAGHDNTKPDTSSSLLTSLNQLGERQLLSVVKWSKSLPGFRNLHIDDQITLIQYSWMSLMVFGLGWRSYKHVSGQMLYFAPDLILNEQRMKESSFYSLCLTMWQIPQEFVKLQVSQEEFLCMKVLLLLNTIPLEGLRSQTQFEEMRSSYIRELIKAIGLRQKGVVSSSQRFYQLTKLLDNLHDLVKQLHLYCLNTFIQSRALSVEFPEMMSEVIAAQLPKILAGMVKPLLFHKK

With `NC(Cc1ccc(Cl)cc1)C(=O)O` (stereo not given), the Potency result in test [1] was “inactive”. Besides, the activity change, negative = inhibition in [2] was -0.367% [at 0.349 µM]; in test [7], 23.4% [at 0.349 µM]; in test [11] it was 0.481% [at 0.349 µM]. Besides, the activity change, negative = cytotoxicity is 1.43% [at 0.349 µM] in test [3], -2.17% [at 0.349 µM] in [8] and -0.284% [at 0.349 µM] in test [9]. Besides, the viability change, negative = cytotoxic in test [4] was 0.958% [at 0.349 µM]; in test [5], 2.83% [at 0.349 µM]. In addition, in test [6], the activity change was -0.363% [at 0.349 µM, active compounds read high]. Moreover, in [10], the cAMP activity change was -3.62% [at 0.349 µM, active compounds read high]. Moreover, the activation in test [12] is -4.74% [at 0.349 µM].
`COC(c1ccccc1)(c1ccccc1)[C@H](Oc1nc(C)cc(C)n1)C(=O)O`: the Potency result in test [1], in test [2], in test [3], in test [4], in test [5] and in test [6] was “inactive” each time. Moreover, the Potency result in [7], in [14], in [9], in test [10], in test [11] and in test [15] was “inactive” throughout. Further, the Potency entry in [12] was “inactive”. Further, in test [13], the result was inactive.
On to `Cc1cccc([N+](=O)[O-])c1C(=O)O`, for which the Potency entry in test [16], in [2], in [3], in test [5], in test [6] and in [7] was “inactive” throughout. Moreover, the Potency entry in [17], in test [14], in [8], in test [9], in [18] and in [10] was “inactive” throughout. The Potency entry in [11], in test [15] and in test [12] was “inactive” throughout. Besides, in test [13], the outcome was inactive.
For `CCCCN(CCO)CCCC`, the Potency entry in test [16], in [3], in test [5], in test [6], in [7] and in [17] was “inactive” in each case. Further, the Potency result in [8], in test [9], in test [18], in [10], in test [11] and in test [15] was “inactive” throughout. For the same molecule, the Potency result in test [12] is “inactive”. Further, in test [13], the result was inactive.
For `CC[C@]1(O)C[C@@H]2CN(CCc3c([nH]c4ccccc34)[C@@](C(=O)OC)(c3cc4c(cc3OC)N(C)[C@H]3[C@@](O)(C(=O)OC)[C@H](OC(C)=O)[C@]5(CC)C=CCN6CC[C@]43[C@@H]65)C2)C1`, the Potency result in [1], in test [2], in test [3], in test [6], in test [14] and in test [8] was “inactive” throughout. Further, the Potency result in test [9], in test [10], in test [11] and in test [12] was “inactive” throughout. Besides, the Potency in test [4] was 11.9 µM (active); in test [5], 29.8 nM (active); in test [7], 37.6 nM (active); in test [15], 10.6 µM (active).
